{
  "source": "PubChem BioAssay (Tox21)",
  "note": "Inconclusive results are not listed. Unmarked numbers belong to inactive results. The call rests on the fitted dose curve; in most records, active means well fitted cell-killing curve with a large enough effect in the repeat runs; inconclusive means weak or mixed curves, or effect the other way; inactive means flat fitted curve, though single readings scatter. On the % scale 0 is the no-effect control and ±100 the full control effect.",
  "data": [
    {"experiment": "qHTS RealTime-Glo MT Cell Viability Assay in HepG2 cells - 40 hour (AID 1224870); further: nearly all actives have a fitted effect of over 50% in size", "conditions": "RealTime-Glo luminescence; series mostly up to 76.8 µM; activity change, negative = cytotoxic: at the top concentration", "summary_of_the_method": "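Real-time viability: cells seeded at 600 per well together with NanoLuc and cell-permeant prosubstrate, compounds added after 5 h incubation. Luminescence tracked at 0, 8, 16, 24, 32 and 40 h of exposure.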", "values": [
      {"smiles": "CCCCCCCCc1ccc(S(=O)(=O)O)cc1", "activity change, negative = cytotoxic": "4.27%"},
      {"smiles": "CC1=C(CC(=O)O)c2cc(F)ccc2/C1=C\\c1ccc(S(C)(=O)=O)cc1", "activity change, negative = cytotoxic": "-5.7% [at 35.3 µM]"},
      {"smiles": "CC(C)NCC(O)COc1ccc(CCOCC2CC2)cc1", "note": "(configuration not stated)", "activity change, negative = cytotoxic": "0.401% [at 35.3 µM]"},
      {"smiles": "C1CCOC1", "activity change, negative = cytotoxic": "0.202%"},
      {"smiles": "C=O", "activity change, negative = cytotoxic": "-1.45%"},
      {"smiles": "COc1nc(C)nc(NC(=O)NS(=O)(=O)c2ccccc2OCCCl)n1", "activity change, negative = cytotoxic": "0.206%"},
      {"smiles": "O=C(O)[C@@H]1CSCN1", "activity change, negative = cytotoxic": "-1.29% [at 35.3 µM]"},
      {"smiles": "O=C(O)[C@@H](O)[C@H](O)[C@H](O)[C@@H](O)C(=O)O", "activity change, negative = cytotoxic": "-0.278% [at 35.3 µM]"},
      {"smiles": "CN1CCN(C2=Nc3ccccc3Oc3ccc(Cl)cc32)CC1", "activity change, negative = cytotoxic": "-1.3% [at 35.3 µM]"},
      {"smiles": "CC(C)O", "activity change, negative = cytotoxic": "7.86%"},
      {"smiles": "CCC1(C)NC(=O)NC1=O", "note": "(configuration not stated)", "activity change, negative = cytotoxic": "-0.0399%"},
      {"smiles": "CC/C=C\\CCOC(=O)C(C)C", "activity change, negative = cytotoxic": "1.5%"},
      {"smiles": "CCCCCCCOC(=O)CCC", "activity change, negative = cytotoxic": "0.621%"},
      {"smiles": "CCCCCCC", "activity change, negative = cytotoxic": "-1.37%"},
      {"smiles": "OCCN1CCN(CCO)CC1", "activity change, negative = cytotoxic": "-1.44%"},
      {"smiles": "O=C1CCCc2ccccc21", "activity change, negative = cytotoxic": "0.32%"},
      {"smiles": "O=C1C=CC(=O)O1", "activity change, negative = cytotoxic": "1.48%"},
      {"smiles": "O=C(O)c1ccccc1Nc1cc(Cl)ccc1C(=O)O", "activity change, negative = cytotoxic": "-5.11% [at 15.8 µM]"},
      {"smiles": "CCc1cc2cc(OC)c(OC)cc2c(Cc2ccccc2)n1", "activity change, negative = cytotoxic": "-7.3% [at 35.3 µM]"},
      {"smiles": "CN1CCC[C@@H]1Cc1c[nH]c2ccc(CCS(=O)(=O)c3ccccc3)cc12", "activity change, negative = cytotoxic": "2.84% [at 35.3 µM]"},
      {"smiles": "Cc1cc2nc(N)sc2cc1C", "activity change, negative = cytotoxic": "0.16%"},
      {"smiles": "CCCNC(C)C(=O)Nc1c(C)csc1C(=O)OC", "note": "(configuration not stated)", "activity change, negative = cytotoxic": "2.95% [at 35.3 µM]"},
      {"smiles": "Cc1cc(NS(=O)(=O)c2ccc(N)cc2)nc(C)n1", "activity change, negative = cytotoxic": "-1.22% [at 35.3 µM]"},
      {"smiles": "CCCCCCCCCCCCCCCCOP(=O)([O-])OCC[N+](C)(C)C", "activity change, negative = cytotoxic": "-1.01% [at 35.3 µM]"},
      {"smiles": "NC1=NCC2c3ccccc3Cc3ccccc3N12", "note": "(configuration not stated)", "activity change, negative = cytotoxic": "-21.8% [at 35.3 µM]"},
      {"smiles": "Cc1ccc(C)c(N)c1", "activity change, negative = cytotoxic": "1.36%"},
      {"smiles": "O=C1N(c2ccccc2)c2ccccc2C1(Cc1ccncc1)Cc1ccncc1", "activity change, negative = cytotoxic": "2.85% [at 35.3 µM]"}
    ]}
  ]
}
